Laboratory results as given in PubChem BioAssay (EPA / NIEHS).
Records with an inconclusive call do not appear. Active and inactive are the calls of the source. Rule for the calls, unless noted: active = hit-call score of the fitted dose curve at least 0.9, where 1 is the maximum; inconclusive = response in the unintended direction; inactive = score below 0.9.

Columns and labels:
[1] = target: human Peroxisome Proliferator-activated Receptor alpha (PPARa), PPARA (gene 5465) (UniProt Q07869); assay: ATG_PPARa_TRANS: Attagene TRANS-FACTORIAL HepG2 Assay for human Peroxisome Proliferator-activated Receptor alpha (PPARa) (AID 2283001);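 for AC50: potency for gain of reporter signal over DMSO so agonist or activator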
How it was run: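 HepG2 cells transiently transfected with multiplexed GAL4-UAS reporters driven by exogenous chimeric NR-Gal4 proteins; reporter mRNA measured after 24 h dosing. Read-out by RT-PCR, 6-FAM labelling, HpaI digestion and capillary electrophoresis; gain of signal versus DMSO.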

[2] = target: human Peroxisome Proliferator-activated Receptor delta (PPARd), PPARD (gene 5467) (UniProt Q03181); assay: ATG_PPARd_TRANS: Attagene TRANS-FACTORIAL HepG2 Assay for human Peroxisome Proliferator-activated Receptor delta (PPARd) (AID 2283002)
How it was run: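 Fluorescence from capillary electrophoresis of labelled RT-PCR reporter fragments gives the signal; DMSO sets baseline. Cells: HepG2 transiently carrying GAL4-UAS reporter units plus chimeric nuclear receptor-Gal4 proteins, exposed to chemicals for 24 h.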

[3] = target: human Retinoic Acid Receptor beta (RARb), RARB (gene 5915) (UniProt P10826); assay: ATG_RARb_TRANS: Attagene TRANS-FACTORIAL HepG2 Assay for human Retinoic Acid Receptor beta (AID 2283004)
How it was run: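 Transient transfection of HepG2 with multiple reporter units → chemical dosing, 24 h → total RNA isolation → RT with oligo(dT) → reporter-specific PCR, 6-FAM primer extension, HpaI digest → capillary electrophoresis. Positive direction vs DMSO control.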

[4] = target: Retinoic acid receptor alpha (Homo sapiens) (UniProt P10276); assay: ATG_RARa_TRANS: Attagene TRANS-FACTORIAL HepG2 Assay for human Retinoic Acid Receptor alpha (RARa) (AID 2283005)
How it was run: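 HepG2 transiently transfected with multiplex GAL4-UAS reporter units including a human RARa–GAL4 chimera; 24 h compound exposure. Reporter mRNA quantified by RT-PCR, 6-FAM labeling and capillary electrophoresis; gain of signal versus DMSO.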

[5] = target: Peroxisome proliferator-activated receptor gamma (Homo sapiens) (UniProt P37231); assay: ATG_PPARg_TRANS: Attagene TRANS-FACTORIAL HepG2 Assay for human Peroxisome Proliferator-activated Receptor-gamma (PPARg) (AID 2283007)
How it was run: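 Gain-of-signal endpoint relative to DMSO, derived from reporter mRNA levels quantified by RT-PCR and capillary electrophoresis. Cells were HepG2 transiently expressing a chimeric NR-Gal4 construct with GAL4-UAS reporters, exposed to chemicals for 24 h.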

[6] = target: Nuclear receptor subfamily 1 group I member 2 (Homo sapiens) (UniProt O75469); assay: ATG_PXR_TRANS: Attagene TRANS-FACTORIAL HepG2 Assay for human Pregnane X Receptor (PXR) (AID 2283008)
How it was run: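 HepG2 cells transiently transfected with GAL4-UAS reporter units and PXR-Gal4 chimera, exposed 24 h. Reporter mRNA quantified by RT-PCR, fluorescent labelling, HpaI digestion and capillary electrophoresis; gain of signal vs DMSO.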

[7] = target: human Retinoic Acid Receptor gamma (RARg), RARG (gene 5916) (UniProt P13631); assay: ATG_RARg_TRANS: Attagene TRANS-FACTORIAL HepG2 Assay for human Retinoic Acid Receptor gamma (RARg) (AID 2283009)
How it was run: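 HepG2 transiently transfected with GAL4-UAS reporter units and chimeric NR-Gal4 constructs; 24 h compound exposure. Reporter mRNA quantified by RT-PCR, FAM labeling, HpaI digestion and capillary electrophoresis; gain-of-signal versus DMSO.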

[8] = target: human RAR-related Orphan Receptor beta (RORb), RORB (gene 6096) (UniProt Q92753); assay: ATG_RORb_TRANS: Attagene TRANS-FACTORIAL HepG2 Assay for human RAR-related Orphan Receptor beta (RORb) (AID 2283010)
How it was run: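 HepG2 cells transiently transfected with GAL4-UAS reporter units expressing chimeric NR-Gal4 protein; reporter mRNA measured 24 h after dosing by RT-PCR, 6-FAM labelling and capillary electrophoresis. Gain-of-signal fitted relative to DMSO baseline.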

[9] = target: human RAR-related Orphan Receptor gamma (RORg), RORC (gene 6097) (UniProt P51449); assay: ATG_RORg_TRANS: Attagene TRANS-FACTORIAL HepG2 Assay for human RAR-related Orphan Receptor gamma (RORg) (AID 2283011)
How it was run: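 First, HepG2 liver cells were transfected with GAL4-UAS-driven reporter constructs and the RORg-Gal4 fusion. Next, they were treated with chemical for 24 h. Finally, reporter mRNA was quantified by RT-PCR and capillary electrophoresis, with upward activity fitted against DMSO.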

[10] = target: Retinoic acid receptor RXR-alpha (Homo sapiens) (UniProt P19793); assay: ATG_RXRa_TRANS: Attagene TRANS-FACTORIAL HepG2 Assay for human Retinoid X Receptor alpha (RXRa) (AID 2283012)
How it was run: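 HepG2 cells transiently transfected with GAL4-UAS reporter units and chimeric RXRa-Gal4 protein, treated 24 h. Reporter mRNA measured by RT-PCR, fluorescent labelling, HpaI digestion and capillary electrophoresis. Induction fitted against DMSO.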

[11] = target: human Retinoid X Receptor beta (RXRb), RXRB (gene 6257) (UniProt P28702); assay: ATG_RXRb_TRANS: Attagene TRANS-FACTORIAL HepG2 Assay for human Retinoid X Receptor beta (RXRb) (AID 2283013)
How it was run: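 HepG2 cells were transiently transfected with multiplexed GAL4-UAS reporters and a chimeric RXRb-Gal4 construct, then exposed for 24 h. Reporter mRNA was quantified by RT-PCR, FAM labeling, HpaI digestion and capillary electrophoresis; gain of signal was scored against DMSO.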

[12] = target: human Thyroid Receptor alpha (THRa1), THRA (gene 7067) (UniProt P10827); assay: ATG_THRa1_TRANS: Attagene TRANS-FACTORIAL HepG2 Assay for human Thyroid Receptor alpha (THRa1) (AID 2283014)
How it was run: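 Reporter transcript induction, read by capillary electrophoresis of 6-FAM-labelled RT-PCR products, reflects activity of a transfected THRa1-Gal4 fusion in HepG2 liver cells. Cells were dosed for 24 h; activity was fitted in the positive direction against DMSO.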

[13] = read-out: Intercellular Adhesion Molecule 1 (ICAM1), ICAM1 (gene 3383); assay: BSK_3C_ICAM1: BioMAP Diversity Plus: 3C Assay for Intercellular Adhesion Molecule 1 (ICAM1) Biomarker Activity (AID 2283003; active = hit-call score of the fitted dose curve at least 0.9, where 1 is the maximum; inactive = score below 0.9); details: primary human endothelial cells (HUVEC); actives raise or lower the signal
How it was run: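 HUVEC primary cells stimulated under 3C conditions; ICAM1 measured by ELISA 24 h after compound dosing. Curves fitted bidirectionally against the DMSO baseline. Overt cytotoxicity checked by SRB staining of parallel cultures.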

[14] = read-out: E-selectin (Homo sapiens) (UniProt P16581); assay: BSK_3C_Eselectin: BioMAP Diversity Plus: 3C Assay for Eselectin Biomarker Activity (AID 2283015; active = hit-call score of the fitted dose curve at least 0.9, where 1 is the maximum; inactive = score below 0.9); details: primary human endothelial cells (HUVEC); actives raise or lower the signal
How it was run: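 ELISA read-out of E-selectin on endothelial monolayers after 24 h chemical treatment. Human umbilical vein primary cells served as the system, with DMSO defining baseline activity for bidirectional fitting.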

[15] = read-out: Interleukin-1 alpha (IL1a), IL1A (gene 3552); assay: BSK_BE3C_IL1a: BioMAP Diversity Plus: BE3C Assay for Interleukin-1 alpha (IL1a) Biomarker Activity (AID 2283016; active = hit-call score of the fitted dose curve at least 0.9, where 1 is the maximum; inactive = score below 0.9); details: primary human bronchial epithelial cells; actives raise or lower the signal
How it was run: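 Human primary bronchial epithelial cells, 24 h chemical exposure; IL-1a quantified by ELISA, fitted bidirectionally against DMSO. Cytotoxicity assessed in parallel by SRB total-protein staining at the time of measurement.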

[16] = read-out: Monocyte Chemoattractant Protein-1 (MCP1), CCL2 (gene 6347); assay: BSK_3C_MCP1: BioMAP Diversity Plus: 3C Assay for Monocyte Chemoattractant Protein-1 (MCP1) Biomarker Activity (AID 2283017; active = hit-call score of the fitted dose curve at least 0.9, where 1 is the maximum; inactive = score below 0.9); details: primary human endothelial cells (HUVEC); actives raise or lower the signal
How it was run: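 ELISA read-out of MCP-1 from human umbilical vein endothelial cell cultures harvested 24 h post-dosing. Gain or loss of signal was fitted relative to DMSO.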

[17] = read-out: Monocyte Chemoattractant Protein-1 (MCP1), CCL2 (gene 6347); assay: BSK_4H_MCP1: BioMAP Diversity Plus: 4H Assay for Monocyte Chemoattractant Protein-1 (MCP1) Biomarker Activity (AID 2283018; active = hit-call score of the fitted dose curve at least 0.9, where 1 is the maximum; inactive = score below 0.9); details: primary human endothelial cells (HUVEC); actives raise or lower the signal
How it was run: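 Human umbilical vein endothelial cells (4H system) exposed to chemicals for 24 h in 96-well format. MCP-1 measured by ELISA; bidirectional fitting against DMSO, with SRB total-protein staining in parallel cultures for cytotoxicity.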

[18] = read-out: Human Leukocyte Antigen - DR isotype (HLADR), HLA-DRA (gene 3122); assay: BSK_3C_HLADR: BioMAP Diversity Plus: 3C Assay for Human Leukocyte Antigen - DR isotype (HLADR) Biomarker Activity (AID 2283019; active = hit-call score of the fitted dose curve at least 0.9, where 1 is the maximum; inactive = score below 0.9); details: primary human endothelial cells (HUVEC); actives raise or lower the signal
How it was run: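 ELISA readout of surface HLA-DR on human umbilical vein endothelium, taken 24 h after chemical treatment. Gain- and loss-of-signal were both fitted relative to DMSO.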

[19] = read-out: Interleukin-8 (IL8), CXCL8 (gene 3576); assay: BSK_3C_IL8: BioMAP Diversity Plus: 3C Assay for Interleukin-8 (IL8) Biomarker Activity (AID 2283020; active = hit-call score of the fitted dose curve at least 0.9, where 1 is the maximum; inactive = score below 0.9); details: primary human endothelial cells (HUVEC); actives raise or lower the signal
How it was run: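 Primary human umbilical vein endothelial cells were dosed for 24 h. IL-8 was quantified by ELISA and fitted bidirectionally against DMSO. Cytotoxicity was assessed in parallel cultures by SRB staining at 560 nm.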

human Thyroid Receptor alpha (THRa1), THRA (gene 7067), sequence (P10827 whole entry, looked up, the tested form may be a part): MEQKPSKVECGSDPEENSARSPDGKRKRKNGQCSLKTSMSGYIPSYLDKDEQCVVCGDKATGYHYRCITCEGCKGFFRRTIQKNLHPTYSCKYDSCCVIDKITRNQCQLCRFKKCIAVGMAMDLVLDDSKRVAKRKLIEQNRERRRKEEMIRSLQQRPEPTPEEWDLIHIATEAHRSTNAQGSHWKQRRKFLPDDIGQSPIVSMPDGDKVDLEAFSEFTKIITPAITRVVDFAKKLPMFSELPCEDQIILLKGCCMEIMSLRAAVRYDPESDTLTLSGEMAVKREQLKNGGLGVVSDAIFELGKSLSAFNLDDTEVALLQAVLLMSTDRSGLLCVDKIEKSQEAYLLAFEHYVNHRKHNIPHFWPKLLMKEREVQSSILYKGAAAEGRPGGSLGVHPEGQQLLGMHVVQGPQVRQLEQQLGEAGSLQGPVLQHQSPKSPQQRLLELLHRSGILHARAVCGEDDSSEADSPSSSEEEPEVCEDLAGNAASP
human Retinoic Acid Receptor gamma (RARg), RARG (gene 5916), sequence (P13631 whole entry, looked up, the tested form may be a part): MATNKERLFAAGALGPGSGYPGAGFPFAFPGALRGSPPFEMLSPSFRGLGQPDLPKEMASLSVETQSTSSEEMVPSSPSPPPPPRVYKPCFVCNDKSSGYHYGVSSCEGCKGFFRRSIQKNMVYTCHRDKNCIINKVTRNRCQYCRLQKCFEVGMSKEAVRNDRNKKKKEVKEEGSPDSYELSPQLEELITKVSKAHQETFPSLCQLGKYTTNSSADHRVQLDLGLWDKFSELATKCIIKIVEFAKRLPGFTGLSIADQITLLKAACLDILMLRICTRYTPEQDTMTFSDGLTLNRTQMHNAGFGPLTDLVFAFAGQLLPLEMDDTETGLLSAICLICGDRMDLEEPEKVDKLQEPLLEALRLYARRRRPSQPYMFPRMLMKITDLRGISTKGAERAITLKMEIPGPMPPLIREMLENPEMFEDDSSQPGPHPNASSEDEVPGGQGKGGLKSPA
Peroxisome proliferator-activated receptor gamma (Homo sapiens), sequence (P37231 whole entry, looked up, the tested form may be a part): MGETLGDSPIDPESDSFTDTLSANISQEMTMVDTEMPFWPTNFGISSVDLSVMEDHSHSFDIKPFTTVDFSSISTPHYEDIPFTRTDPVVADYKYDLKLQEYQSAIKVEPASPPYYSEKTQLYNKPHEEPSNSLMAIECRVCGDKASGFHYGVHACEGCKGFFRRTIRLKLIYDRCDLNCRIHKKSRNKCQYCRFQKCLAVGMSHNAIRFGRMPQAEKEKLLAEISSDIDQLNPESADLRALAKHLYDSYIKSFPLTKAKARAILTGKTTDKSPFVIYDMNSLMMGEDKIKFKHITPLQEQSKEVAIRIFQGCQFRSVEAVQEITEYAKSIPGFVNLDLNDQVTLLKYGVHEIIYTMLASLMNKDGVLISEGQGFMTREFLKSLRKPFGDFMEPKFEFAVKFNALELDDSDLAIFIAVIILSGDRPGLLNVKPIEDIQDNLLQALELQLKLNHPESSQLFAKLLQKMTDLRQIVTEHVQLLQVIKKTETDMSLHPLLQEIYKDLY
Nuclear receptor subfamily 1 group I member 2 (Homo sapiens), sequence (O75469 whole entry, looked up, the tested form may be a part): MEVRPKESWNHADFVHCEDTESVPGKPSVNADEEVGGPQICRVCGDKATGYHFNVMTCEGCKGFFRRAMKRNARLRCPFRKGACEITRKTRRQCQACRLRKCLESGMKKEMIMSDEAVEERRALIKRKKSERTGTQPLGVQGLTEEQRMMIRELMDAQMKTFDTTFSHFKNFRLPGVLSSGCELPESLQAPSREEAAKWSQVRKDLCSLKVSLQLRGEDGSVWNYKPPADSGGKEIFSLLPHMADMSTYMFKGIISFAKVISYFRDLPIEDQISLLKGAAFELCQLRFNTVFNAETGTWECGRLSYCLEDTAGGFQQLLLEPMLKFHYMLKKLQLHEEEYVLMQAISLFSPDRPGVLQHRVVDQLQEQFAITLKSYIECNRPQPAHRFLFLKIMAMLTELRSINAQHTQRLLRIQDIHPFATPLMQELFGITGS
human Peroxisome Proliferator-activated Receptor delta (PPARd), PPARD (gene 5467), sequence (Q03181 whole entry, looked up, the tested form may be a part): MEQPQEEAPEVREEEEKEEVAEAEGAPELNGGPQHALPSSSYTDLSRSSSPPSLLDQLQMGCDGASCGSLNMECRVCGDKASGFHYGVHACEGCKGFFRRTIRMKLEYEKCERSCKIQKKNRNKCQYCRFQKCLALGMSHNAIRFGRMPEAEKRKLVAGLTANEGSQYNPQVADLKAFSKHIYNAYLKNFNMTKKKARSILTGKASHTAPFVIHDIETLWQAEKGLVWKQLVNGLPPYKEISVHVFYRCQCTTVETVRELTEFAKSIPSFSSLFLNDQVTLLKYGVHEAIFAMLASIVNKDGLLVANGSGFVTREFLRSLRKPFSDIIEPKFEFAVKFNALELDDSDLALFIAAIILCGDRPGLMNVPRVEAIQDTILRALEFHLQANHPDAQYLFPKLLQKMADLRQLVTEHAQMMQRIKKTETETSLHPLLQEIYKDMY
Retinoic acid receptor alpha (Homo sapiens), sequence (P10276 whole entry, looked up, the tested form may be a part): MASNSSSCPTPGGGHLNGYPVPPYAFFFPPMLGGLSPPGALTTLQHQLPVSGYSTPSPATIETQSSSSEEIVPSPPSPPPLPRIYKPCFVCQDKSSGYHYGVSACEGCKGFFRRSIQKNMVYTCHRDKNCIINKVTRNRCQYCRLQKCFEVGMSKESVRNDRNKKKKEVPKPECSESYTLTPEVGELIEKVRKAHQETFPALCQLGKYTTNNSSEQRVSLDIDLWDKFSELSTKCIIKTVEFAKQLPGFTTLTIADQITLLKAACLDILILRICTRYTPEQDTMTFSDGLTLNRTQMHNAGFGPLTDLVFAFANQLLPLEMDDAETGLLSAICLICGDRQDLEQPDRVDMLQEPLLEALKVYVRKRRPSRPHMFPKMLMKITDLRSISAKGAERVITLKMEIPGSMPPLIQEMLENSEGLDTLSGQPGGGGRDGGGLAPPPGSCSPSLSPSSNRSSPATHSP
human Retinoic Acid Receptor beta (RARb), RARB (gene 5915), sequence (P10826 whole entry, looked up): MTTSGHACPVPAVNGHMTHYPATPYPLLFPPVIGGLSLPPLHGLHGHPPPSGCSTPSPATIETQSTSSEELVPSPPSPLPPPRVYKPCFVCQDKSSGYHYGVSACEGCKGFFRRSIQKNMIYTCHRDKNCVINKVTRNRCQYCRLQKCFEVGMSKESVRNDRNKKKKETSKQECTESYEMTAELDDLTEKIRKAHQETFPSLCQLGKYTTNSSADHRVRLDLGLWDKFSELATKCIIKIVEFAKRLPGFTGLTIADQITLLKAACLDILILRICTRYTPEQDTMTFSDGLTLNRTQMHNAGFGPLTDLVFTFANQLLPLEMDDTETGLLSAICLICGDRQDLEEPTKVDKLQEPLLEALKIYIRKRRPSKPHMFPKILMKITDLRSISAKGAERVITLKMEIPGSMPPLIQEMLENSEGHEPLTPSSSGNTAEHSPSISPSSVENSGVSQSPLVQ
human Retinoid X Receptor beta (RXRb), RXRB (gene 6257), sequence (P28702 whole entry, looked up, the tested form may be a part): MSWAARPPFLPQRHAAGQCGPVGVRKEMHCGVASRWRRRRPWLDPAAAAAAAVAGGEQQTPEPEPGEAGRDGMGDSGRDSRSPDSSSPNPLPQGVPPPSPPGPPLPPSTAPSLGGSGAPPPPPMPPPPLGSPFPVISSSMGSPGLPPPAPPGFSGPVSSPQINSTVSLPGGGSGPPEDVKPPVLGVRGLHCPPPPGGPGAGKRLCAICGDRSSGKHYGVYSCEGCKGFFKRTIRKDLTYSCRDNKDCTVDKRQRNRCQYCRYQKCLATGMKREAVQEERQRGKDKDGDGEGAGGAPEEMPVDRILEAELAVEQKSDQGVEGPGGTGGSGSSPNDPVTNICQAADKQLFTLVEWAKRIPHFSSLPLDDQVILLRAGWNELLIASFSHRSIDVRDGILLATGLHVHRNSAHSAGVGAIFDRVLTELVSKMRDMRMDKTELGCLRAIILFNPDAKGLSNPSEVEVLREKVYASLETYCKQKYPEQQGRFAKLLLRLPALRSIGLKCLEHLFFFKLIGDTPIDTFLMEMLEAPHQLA
human Peroxisome Proliferator-activated Receptor alpha (PPARa), PPARA (gene 5465), sequence (Q07869 whole entry, looked up, the tested form may be a part): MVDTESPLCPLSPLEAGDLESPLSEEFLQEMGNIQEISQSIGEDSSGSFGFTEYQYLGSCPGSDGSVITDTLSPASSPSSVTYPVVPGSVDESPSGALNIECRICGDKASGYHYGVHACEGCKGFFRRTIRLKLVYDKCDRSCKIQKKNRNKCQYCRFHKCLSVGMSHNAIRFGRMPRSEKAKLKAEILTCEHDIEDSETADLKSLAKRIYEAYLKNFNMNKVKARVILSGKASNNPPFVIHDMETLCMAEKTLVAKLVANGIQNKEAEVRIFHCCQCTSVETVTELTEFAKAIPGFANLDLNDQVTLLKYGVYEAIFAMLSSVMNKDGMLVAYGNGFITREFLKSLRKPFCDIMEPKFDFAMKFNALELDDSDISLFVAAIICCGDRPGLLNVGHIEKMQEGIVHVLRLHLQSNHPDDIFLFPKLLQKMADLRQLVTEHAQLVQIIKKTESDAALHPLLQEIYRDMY
human RAR-related Orphan Receptor beta (RORb), RORB (gene 6096), sequence (Q92753 whole entry, looked up, the tested form may be a part): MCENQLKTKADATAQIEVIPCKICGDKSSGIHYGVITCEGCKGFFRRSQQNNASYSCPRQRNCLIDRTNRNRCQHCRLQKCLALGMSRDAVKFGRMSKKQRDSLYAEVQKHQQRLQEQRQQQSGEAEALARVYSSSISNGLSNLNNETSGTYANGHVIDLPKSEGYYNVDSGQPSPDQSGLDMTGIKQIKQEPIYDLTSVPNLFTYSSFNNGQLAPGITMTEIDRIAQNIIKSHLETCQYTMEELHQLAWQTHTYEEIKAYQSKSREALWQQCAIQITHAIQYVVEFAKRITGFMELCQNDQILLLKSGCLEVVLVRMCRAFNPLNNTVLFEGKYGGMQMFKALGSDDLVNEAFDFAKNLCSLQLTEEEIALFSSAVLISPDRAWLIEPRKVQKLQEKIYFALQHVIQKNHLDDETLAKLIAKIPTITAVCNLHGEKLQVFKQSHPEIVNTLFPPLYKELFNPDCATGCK

## O=C(O)c1ccc(O)cc1
[1]
  outcome: inactive
[2]
  outcome: inactive
[3]
  outcome: inactive
[4]
  outcome: inactive
[5]
  outcome: inactive
[6]
  outcome: inactive
[7]
  outcome: inactive
[8]
  outcome: inactive
[9]
  outcome: inactive
[10]
  outcome: inactive
[11]
  outcome: inactive
[12]
  outcome: inactive

## CN(C)C(=S)SC(=S)N(C)C
[1]
  outcome: inactive
[2]
  outcome: inactive
[13]
  outcome: inactive
[5]
  AC50: 20.9 µM (active)
[8]
  outcome: inactive
[9]
  outcome: inactive
[12]
  outcome: inactive
[14]
  AC50: 19.9 µM (active)
[15]
  AC50: 30.9 µM (active)
[16]
  AC50: 31.4 µM (active)
[17]
  AC50: 29.5 µM (active)
[18]
  AC50: 31.2 µM (active)
[19]
  AC50: 3.95 µM (active)

## C[C@H]1O[C@@H](O[C@H]2[C@@H](O)C[C@H](O[C@H]3[C@@H](O)C[C@H](O[C@H]4CC[C@@]5(C)[C@H](CC[C@@H]6[C@@H]5C[C@@H](O)[C@]5(C)[C@@H](C7=CC(=O)OC7)CC[C@]65O)C4)O[C@@H]3C)O[C@@H]2C)C[C@H](O)[C@@H]1O
[1]
  outcome: inactive
[2]
  outcome: inactive
[4]
  outcome: inactive
[5]
  outcome: inactive
[6]
  outcome: inactive
[7]
  outcome: inactive
[8]
  outcome: inactive
[12]
  outcome: inactive

## NC(=S)NNC(N)=S
[1]
  outcome: inactive
[2]
  outcome: inactive
[3]
  outcome: inactive
[4]
  outcome: inactive
[5]
  outcome: inactive
[6]
  outcome: inactive
[11]
  outcome: inactive

## Cc1ccc(S(=O)(=O)Oc2ccc(N=Nc3ccc(-c4ccc(N=Nc5c(O)ccc6cc(S(=O)(=O)O)cc(S(=O)(=O)O)c56)c(C)c4)cc3C)cc2)cc1
[1]
  outcome: inactive
[2]
  outcome: inactive
[3]
  outcome: inactive
[5]
  AC50: 18.3 µM (active)
[6]
  outcome: inactive
[7]
  outcome: inactive
[8]
  outcome: inactive
[10]
  outcome: inactive
[11]
  outcome: inactive
[12]
  outcome: inactive

## CCCCCCCC/C=C\CCCCCCCC(=O)OCC
[1]
  AC50: 45.1 µM (active)
[2]
  outcome: inactive
[3]
  outcome: inactive
[5]
  AC50: 50.5 µM (active)
[6]
  outcome: inactive
[8]
  outcome: inactive
[11]
  outcome: inactive
